Measurements from PubChem BioAssay (Tox21).
Records with an inconclusive call do not appear. The source made the active and inactive calls. Calls follow the shape of the dose curve; as a rule, active = well fitted cell-killing curve with a large enough effect in the repeat runs; inconclusive = weak or mixed curves; inactive = no such curve, though single readings can be large or run the other way.

assay: qHTS assay to identify small molecule agonists of the peroxisome proliferator-activated receptor delta (PPARd) signaling pathway - cell viability counter screen (AID 743211); details: PPARd-bla HEK293H viability, CellTiter-Glo luminescence, 17 h; series mostly up to 62.6 µM; also: nearly all actives have a fitted effect of over 55% in size
Source text: U.S. Tox21 Program National Center for Advancing Translational Sciences [NCATS] NIH Chemical Genomics Center [NCGC] U.S. Environmental Protection Agency [EPA] National Institutes of Environmental Health Sciences [NIEHS] National Toxicology Program [NTP] U.S. Food and Drug Administration [FDA] Tox21 Assay Overview: The peroxisome proliferator-activated receptors (PPARs) are lipid-activated transcription factors of the nuclear receptor superfamily with three distinct subtypes namely PPAR alpha, PPAR delta (PPARd) and PPAR gamma. All these subtypes heterodimerizes with Retinoid X receptor (RXR) and have different physiological functions. […] To identify the compounds that activate PPAR-delta signaling, GeneBLAzer PPAR delta UAS-bla HEK293H cell line (Invitrogen, Carlsbad, CA, USA) containing a beta-lactamase reporter gene under the control of an Upstream Activator Sequence (UAS) was used to screen the Tox21 compound library. The cytotoxicity of the Tox21 compound library against the PPARd-bla cell line was tested in parallel by measuring the cell viability using CellTiter-Glo assay (Promega, Madison, WI) in the same wells.
Tox21 Assay Protocol Summary: PPARd-bla cells were dispensed at 3000 cells/6uL/well in 1536-well black wall/clear bottom plates using a Multidrop Combi (Thermo Fisher Scientific, Waltham, MA) dispenser. After the assay plates were incubated at 37 C and 5% CO2 for 5 h, 23 nL of compounds dissolved in DMSO, positive controls or DMSO only was transferred to the assay plate by a Pintool station (Kalypsys, San Diego, CA). The assay plates were incubated at 37C for 17 h. After 1 uL of LiveBLAzerTM B/G FRET substrate was added using a Bioraptr Flying Reagent Dispenser (FRD) workstation (Beckman Coulter, Indianapolis, IN, USA), the plates were incubated at room temperature for 2 h, and fluorescence intensity was measured by an Envision plate reader (PerkinElmer, Shelton, CT). For cell viability readout that measures cytotoxicity, 3 ul/well of CellTiter-Glo reagent was added into the assay plates using a Bioraptr FRD. After 30 min incubation at room temperature, the luminescence intensity in the plates was measured using a ViewLux plate reader (PerkinElmer).

| SMILES | outcome |
| --- | --- |
| CCCCCCCCCCCCCCCC(=O)NCCO | inactive |
| CC(C)(c1ccc(Oc2ccc3c(c2)C(=O)OC3=O)cc1)c1ccc(Oc2ccc3c(c2)C(=O)OC3=O)cc1 | inactive |
| Cc1ccccc1C(=O)N1CC/C(=N\OS(=O)(=O)O)c2ccc(Cl)cc21 | inactive |
| CC(C)(CO)[C@@H](O)C(=O)NCCCO | inactive |
| C=C[Si](C)(C)O[Si](C)(C)C=C | inactive |
| C[N+](C)(C)CC(O)CCl (stereo not given) | inactive |
| COCCOCCOCCOC | inactive |
| Cc1ccc(S(=O)(=O)NC(=O)NC2CCCCCCC2)cc1 | inactive |
| c1ccc(CNc2ncnc3nc[nH]c23)cc1 | inactive |
| CC(C)C(=O)Nc1cccc(C(F)(F)F)c1 | inactive |
| CC(CC(=O)O)CC(C)(C)C (stereo not given) | inactive |
| CN=C(NC#N)NCCSCc1csc(N=C(N)N)n1 | inactive |
| CCCCCC(=O)OCC | inactive |
| NC(=O)C1(N2CCCCC2)CCN(CCCC(=O)c2ccc(F)cc2)CC1 | inactive |
| CCC(CO)CO | inactive |
| O=[Si]=O | inactive |
| BrC/C=C/CBr | inactive |
| CCCCCCCC[Si](OCC)(OCC)OCC | inactive |
| CCCCOC(=O)[C@@H](C)Oc1ccc(Oc2ccc(C(F)(F)F)cn2)cc1 | inactive |
| CNC(=O)NC | inactive |

| SMILES | outcome |
| --- | --- |
| C=CCOc1cc(Cl)ccc1C(=O)NCCN(CC)CC | inactive |
| CCOC(=O)CCc1ccccc1 | inactive |
| CO[Si](CCCS)(OC)OC | inactive |
| CCCCCC1CCCC(=O)O1 (stereo not given) | inactive |
| COc1ccc(N=Nc2cc(C)c(N=Nc3ccc(S(=O)(=O)O)cc3)cc2OC)cc1 | inactive |
| O=C(O)c1ccccc1C(=O)OCc1ccccc1 | inactive |
| CCS(=O)(=O)CCn1c([N+](=O)[O-])cnc1C | inactive |
| CCOC(=O)CCCCCCCCC(=O)OCC | inactive |
| NS(=O)(=O)c1ccccc1OC(F)(F)F | inactive |
| CCCCCCCCCCCCOC(C)=O | inactive |
| CO[Si](CCCCl)(OC)OC | inactive |
| C=C(C)C(=O)OC | inactive |
| CCOc1ccc(NC(=O)OC(C)C)cc1OCC | inactive |
| CCC1COC(=O)O1 (stereo not given) | inactive |
| CC(C)CCCC(C)CC=O (stereo not given) | inactive |
| C=C[C@@H](C)CCC=C(C)C | inactive |
| C[C@H]1O[C@H](O[C@H]2[C@H](O)[C@@H](O)[C@@H](O[C@H]3[C@H](O)[C@@H](O)[C@H](O)O[C@@H]3CO)O[C@@H]2CO)[C@H](O)[C@@H](O)[C@@H]1N[C@H]1C=C(CO)[C@@H](O)[C@H](O)[C@H]1O | inactive |
| Cc1nc(C)nc(N2C[C@@H](C)N(c3ccnc([C@@H](C)O)n3)[C@@H](C)C2)n1 | inactive |
| CCC(=O)c1ccc(O)cc1 | inactive |
| CCCCCC1Nc2cc(C(F)(F)F)c(S(N)(=O)=O)cc2S(=O)(=O)N1 (stereo not given) | inactive |
